Activity calls are given as the source filed them. Rule for the calls: active = hit-call score of the fitted dose curve at least 0.9, where 1 is the maximum; inactive = score below 0.9.
molecular target: Hypoxia-inducible factor 1-alpha (Homo sapiens) (UniProt Q16665); assay: ATG_HIF1a_CIS: Attagene CIS-FACTORIAL HepG2 Assay for human Hypoxia Inducible Factor 1 (HIF1A) (AID 2282951); details: HepG2 Attagene cis-factorial HIF1a reporter transcription; actives raise or lower the signal
Summary of the method: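 Cis-element reporter constructs were transiently transfected into HepG2 cells, which were treated for 24 h; reporter RNA was reverse-transcribed, amplified, labelled and resolved by capillary electrophoresis.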

Hypoxia-inducible factor 1-alpha (Homo sapiens), sequence (Q16665 whole entry, looked up): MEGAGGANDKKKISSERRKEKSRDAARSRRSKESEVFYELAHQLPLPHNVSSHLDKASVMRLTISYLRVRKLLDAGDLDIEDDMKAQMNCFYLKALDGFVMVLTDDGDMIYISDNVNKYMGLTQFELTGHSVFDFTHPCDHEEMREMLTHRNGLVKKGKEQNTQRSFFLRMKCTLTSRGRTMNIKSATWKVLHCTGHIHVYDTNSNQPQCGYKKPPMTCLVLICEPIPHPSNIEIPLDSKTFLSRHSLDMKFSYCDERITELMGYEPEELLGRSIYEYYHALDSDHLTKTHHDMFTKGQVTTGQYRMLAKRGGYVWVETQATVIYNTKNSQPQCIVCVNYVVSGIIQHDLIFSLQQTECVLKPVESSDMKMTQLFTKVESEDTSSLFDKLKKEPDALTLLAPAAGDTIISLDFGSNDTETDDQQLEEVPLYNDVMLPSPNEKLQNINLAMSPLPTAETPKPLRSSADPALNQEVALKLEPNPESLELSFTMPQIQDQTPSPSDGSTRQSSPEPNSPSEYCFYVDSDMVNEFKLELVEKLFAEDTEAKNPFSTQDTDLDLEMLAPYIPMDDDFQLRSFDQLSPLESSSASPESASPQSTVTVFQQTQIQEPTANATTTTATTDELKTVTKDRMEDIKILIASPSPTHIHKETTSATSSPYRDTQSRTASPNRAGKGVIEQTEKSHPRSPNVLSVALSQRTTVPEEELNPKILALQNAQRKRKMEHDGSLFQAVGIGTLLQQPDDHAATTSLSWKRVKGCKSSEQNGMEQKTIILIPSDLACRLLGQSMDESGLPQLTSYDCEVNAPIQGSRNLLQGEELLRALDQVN

SMILES	outcome	AC50
O=P(O)(O)Oc1ccccc1	inactive	
FC(F)=C(F)OC(F)(F)C(F)(F)C(F)(F)F	inactive	
NC(=O)NNC(N)=O	inactive	
CC(=O)CC(N)=O	inactive	
CC(=O)OC(C)C	inactive	
CCOC(=O)c1ccccc1C(=C1C=C(Br)C(=O)C(Br)=C1)c1cc(Br)c(O)c(Br)c1		35.8 µM (active)
CC=CC(F)(F)C(F)(F)C(F)(F)F	inactive	
C#CC1(O)CC[C@H]2[C@@H]3CCC4=CCCC[C@@H]4[C@H]3CC[C@@]21C (stereo not given in full)	inactive	
CCOC(=O)NNc1nncc2ccccc12	inactive	
CCCCCCCCCCCCCCCC[N+](C)(C)CC	inactive	
C[Si](C)(C)O[Si](O)(O)O	inactive	
Oc1ccc(Cl)cc1Cc1cc(Cl)ccc1O		11.1 µM (active)
O=[N+]([O-])C1(Br)COCOC1	inactive	
COC(=O)/C=C/C(C)=C\C=C\C(C)=C\C=C\C=C(C)\C=C\C=C(C)\C=C\C(=O)O	inactive	
c1ccc(CCCc2ccncc2)cc1	inactive	

molecular target: Hepatocyte nuclear factor 6 (Homo sapiens) (UniProt Q9UBC0); assay: ATG_HNF6_CIS: Attagene CIS-FACTORIAL HepG2 Assay for human Hepatocyte Nuclear Factor 6 (HNF6) (AID 2282952); details: HepG2 Attagene cis-factorial HNF6 reporter transcription; actives raise or lower the signal
Summary of the method: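 HepG2 cells transiently transfected with cis-element-driven multiple reporter transcription units, dosed 24 h; reporter mRNA quantified by RT-PCR, FAM primer extension, HpaI digestion and capillary electrophoresis; bidirectional fit versus DMSO baseline.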

Hepatocyte nuclear factor 6 (Homo sapiens), sequence (Q9UBC0 whole entry, looked up): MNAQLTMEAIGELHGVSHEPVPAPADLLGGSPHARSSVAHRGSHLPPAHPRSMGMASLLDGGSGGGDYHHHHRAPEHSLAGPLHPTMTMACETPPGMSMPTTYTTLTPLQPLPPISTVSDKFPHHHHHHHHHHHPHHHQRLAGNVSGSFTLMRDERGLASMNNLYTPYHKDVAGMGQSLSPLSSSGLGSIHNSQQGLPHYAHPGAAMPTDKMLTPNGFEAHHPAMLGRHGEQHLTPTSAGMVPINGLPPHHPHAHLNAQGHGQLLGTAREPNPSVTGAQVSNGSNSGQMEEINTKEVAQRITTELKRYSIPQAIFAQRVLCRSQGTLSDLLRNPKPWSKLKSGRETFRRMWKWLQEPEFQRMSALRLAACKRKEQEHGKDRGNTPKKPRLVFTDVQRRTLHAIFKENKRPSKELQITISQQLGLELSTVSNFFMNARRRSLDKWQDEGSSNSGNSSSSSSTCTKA

SMILES	outcome	AC50
NC(=O)c1ccccc1O	inactive	
C=CCOc1c(Br)cc(Br)cc1Br	inactive	
CCc1c(C(=O)O)c(=O)cnn1-c1ccc(Cl)cc1	inactive	
CCCCCCCCCCCCCCCC(=O)OCC	inactive	
C=CC(=O)OCCOC1C2CCC1C1CC=CC12 (stereo not given)	inactive	
C=COCCCC	inactive	
O=C1CCCCCCCCCCCCCCCO1	inactive	
CCCCCCCC[N+](C)(CCCCCCCC)CCCCCCCC	inactive	
CC(=O)[C@@]1(O)CC[C@H]2[C@@H]3C[C@H](C)C4=CC(=O)C=C[C@]4(C)[C@@]3(F)[C@@H](O)C[C@@]21C	inactive	
O=Nc1ccc(O)cc1	inactive	
Cc1ccc(C2OC[C@@H]3OC(c4ccc(C)cc4)O[C@H]([C@H](O)CO)[C@@H]3O2)cc1 (stereo not given in full)	inactive	
C1=CCCC1	inactive	
C=CC(=O)OCC(Br)CBr (stereo not given)	inactive	
NNC(=O)c1cccc(C(=O)NN)c1	inactive	
CCCC(C)CCC(C)=O (stereo not given)	inactive	
CCN(CCC#N)c1ccc(N=Nc2c(Cl)cc([N+](=O)[O-])cc2Cl)cc1	inactive	
COC(F)(F)C(F)(C(F)(F)F)C(F)(F)F	inactive	
CCc1nccnc1C	inactive	
O=[N+]([O-])c1ccc(CO)cc1	inactive	
C=C(C)CCO	inactive	

SMILES	outcome	AC50
O=S(=O)(O)c1cc(S(=O)(=O)O)c2ccc3c(S(=O)(=O)O)cc(S(=O)(=O)O)c4ccc1c2c43	inactive	
CC(C)=CCC/C(C)=C\C#N	inactive	
Nc1nc2ccccc2[nH]1	inactive	
CC=C1CC2C=CC1C2 (stereo not given)	inactive	
CC(C)c1ccc2c(C(C)C)cc(C(C)C)c(S(=O)(=O)O)c2c1	inactive	
O=P(O)(O)Oc1ccccc1	inactive	
FC(F)=C(F)OC(F)(F)C(F)(F)C(F)(F)F	inactive	
NC(=O)NNC(N)=O	inactive	
CC(=O)CC(N)=O	inactive	
CC(=O)OC(C)C	inactive	
CCOC(=O)c1ccccc1C(=C1C=C(Br)C(=O)C(Br)=C1)c1cc(Br)c(O)c(Br)c1	inactive	
CC=CC(F)(F)C(F)(F)C(F)(F)F	inactive	
C#CC1(O)CC[C@H]2[C@@H]3CCC4=CCCC[C@@H]4[C@H]3CC[C@@]21C (stereo not given in full)		55.3 µM (active)
CCOC(=O)NNc1nncc2ccccc12	inactive	
CCCCCCCCCCCCCCCC[N+](C)(C)CC	inactive	
C[Si](C)(C)O[Si](O)(O)O	inactive	
Oc1ccc(Cl)cc1Cc1cc(Cl)ccc1O	inactive	
O=[N+]([O-])C1(Br)COCOC1	inactive	
COC(=O)/C=C/C(C)=C\C=C\C(C)=C\C=C\C=C(C)\C=C\C=C(C)\C=C\C(=O)O	inactive	
c1ccc(CCCc2ccncc2)cc1	inactive	

molecular target: Heat shock factor protein 1 (Homo sapiens) (UniProt Q00613); assay: ATG_HSE_CIS: Attagene CIS-FACTORIAL HepG2 Assay for human Heat Shock Transcription Factor 1 (HSE) (AID 2282953); details: HepG2 HSE cis-reporter, Attagene RNA transcription; actives raise or lower the signal
Summary of the method: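 Reporter mRNA induction in HepG2 is measured 24 h after dosing, using transiently transfected multiplexed cis-regulated reporter units. Signal comes from capillary electrophoresis of labelled RT-PCR products, with DMSO as negative control.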

Heat shock factor protein 1 (Homo sapiens), sequence (Q00613 whole entry, looked up): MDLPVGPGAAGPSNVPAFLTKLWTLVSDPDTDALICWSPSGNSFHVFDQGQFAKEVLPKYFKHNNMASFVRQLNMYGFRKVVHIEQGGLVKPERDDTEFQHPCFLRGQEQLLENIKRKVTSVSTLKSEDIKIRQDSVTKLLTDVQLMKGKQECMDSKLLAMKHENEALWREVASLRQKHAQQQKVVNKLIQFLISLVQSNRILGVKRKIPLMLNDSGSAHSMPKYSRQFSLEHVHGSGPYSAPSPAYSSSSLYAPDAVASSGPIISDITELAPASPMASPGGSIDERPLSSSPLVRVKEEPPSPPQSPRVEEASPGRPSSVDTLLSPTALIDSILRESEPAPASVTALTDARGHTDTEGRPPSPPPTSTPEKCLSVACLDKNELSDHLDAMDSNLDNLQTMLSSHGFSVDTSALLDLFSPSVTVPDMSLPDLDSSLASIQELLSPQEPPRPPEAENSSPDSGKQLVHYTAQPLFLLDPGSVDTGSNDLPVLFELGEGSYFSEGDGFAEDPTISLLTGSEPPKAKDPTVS

SMILES	outcome	AC50
NC(=O)c1ccccc1O	inactive	
C=CCOc1c(Br)cc(Br)cc1Br	inactive	
CCc1c(C(=O)O)c(=O)cnn1-c1ccc(Cl)cc1	inactive	
CCCCCCCCCCCCCCCC(=O)OCC	inactive	
C=CC(=O)OCCOC1C2CCC1C1CC=CC12 (stereo not given)	inactive	
C=COCCCC	inactive	
O=C1CCCCCCCCCCCCCCCO1		160 µM (active)
CCCCCCCC[N+](C)(CCCCCCCC)CCCCCCCC	inactive	
CC(=O)[C@@]1(O)CC[C@H]2[C@@H]3C[C@H](C)C4=CC(=O)C=C[C@]4(C)[C@@]3(F)[C@@H](O)C[C@@]21C	inactive	
O=Nc1ccc(O)cc1	inactive	
Cc1ccc(C2OC[C@@H]3OC(c4ccc(C)cc4)O[C@H]([C@H](O)CO)[C@@H]3O2)cc1 (stereo not given in full)	inactive	
C1=CCCC1	inactive	
C=CC(=O)OCC(Br)CBr (stereo not given)		155 µM (active)
NNC(=O)c1cccc(C(=O)NN)c1	inactive	
CCCC(C)CCC(C)=O (stereo not given)	inactive	
CCN(CCC#N)c1ccc(N=Nc2c(Cl)cc([N+](=O)[O-])cc2Cl)cc1	inactive	
COC(F)(F)C(F)(C(F)(F)F)C(F)(F)F	inactive	
CCc1nccnc1C	inactive	
O=[N+]([O-])c1ccc(CO)cc1	inactive	
C=C(C)CCO	inactive	

SMILES	outcome	AC50
O=S(=O)(O)c1cc(S(=O)(=O)O)c2ccc3c(S(=O)(=O)O)cc(S(=O)(=O)O)c4ccc1c2c43	inactive	
CC(C)=CCC/C(C)=C\C#N	inactive	
Nc1nc2ccccc2[nH]1	inactive	
CC=C1CC2C=CC1C2 (stereo not given)	inactive	
CC(C)c1ccc2c(C(C)C)cc(C(C)C)c(S(=O)(=O)O)c2c1	inactive	
O=P(O)(O)Oc1ccccc1	inactive	
FC(F)=C(F)OC(F)(F)C(F)(F)C(F)(F)F	inactive	
NC(=O)NNC(N)=O	inactive	
CC(=O)CC(N)=O	inactive	
CC(=O)OC(C)C	inactive	
CCOC(=O)c1ccccc1C(=C1C=C(Br)C(=O)C(Br)=C1)c1cc(Br)c(O)c(Br)c1		20.6 µM (active)
CC=CC(F)(F)C(F)(F)C(F)(F)F	inactive	
C#CC1(O)CC[C@H]2[C@@H]3CCC4=CCCC[C@@H]4[C@H]3CC[C@@]21C (stereo not given in full)	inactive	
CCOC(=O)NNc1nncc2ccccc12	inactive	
CCCCCCCCCCCCCCCC[N+](C)(C)CC	inactive	
C[Si](C)(C)O[Si](O)(O)O	inactive	
Oc1ccc(Cl)cc1Cc1cc(Cl)ccc1O	inactive	
O=[N+]([O-])C1(Br)COCOC1		58.8 µM (active)
COC(=O)/C=C/C(C)=C\C=C\C(C)=C\C=C\C=C(C)\C=C\C=C(C)\C=C\C(=O)O	inactive	
c1ccc(CCCc2ccncc2)cc1		144 µM (active)
